From PubChem BioAssay (EPA / NIEHS)
Inconclusive results are not listed. Activity calls are given as the source filed them. The calls were made as follows, unless noted: active = hit-call score of the fitted dose curve at least 0.9, where 1 is the maximum; inactive = score below 0.9.

Key:
[1] = BSK_LPS_PGE2: BioMAP Diversity Plus: LPS Assay for Prostaglandin E2 (PGE2) Biomarker Activity (AID 2283082); conditions: primary human HUVEC with PBMC; actives raise or lower the signal;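 as to AC50: secreted prostaglandin E2 measured by ELISA in LPS-stimulated co-culture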
Outline: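 Primary human endothelial cells and blood mononuclear cells, co-cultured with LPS, receive test chemical; PGE2 ELISA follows at 24 h, with SRB-stained parallel cultures flagging cytotoxicity.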

[2] = read-out: Tissue Factor, F3 (gene 2152); experiment: BSK_LPS_TissueFactor: BioMAP Diversity Plus: LPS Assay for Tissue Factor Biomarker Activity (AID 2283084); conditions: primary human HUVEC with PBMC; actives raise or lower the signal
Outline: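 Compound was added to an endothelial cell/PBMC co-culture, and after 24 h tissue factor (CD142) was read by ELISA. Gain or loss of signal was fitted against a DMSO baseline, and parallel SRB staining (560 nm) tracked overt cytotoxicity.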

[3] = read-out: Tumor necrosis factor (Homo sapiens) (UniProt P01375); experiment: BSK_LPS_TNFa: BioMAP Diversity Plus: LPS Assay for Tumour Necrosis Factor alpha (TNFa) Biomarker Activity (AID 2283085); conditions: primary human HUVEC with PBMC; actives raise or lower the signal;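 as to AC50: TNFa protein level quantified by ELISA in the co-culture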
Outline: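 ELISA-based TNFa endpoint in a human endothelial–PBMC co-culture sampled 24 h post-exposure. Curves were fitted in both directions using DMSO as baseline of activity.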

[4] = read-out: Vascular cell adhesion molecule 1 (VCAM1), VCAM1 (gene 7412); experiment: BSK_LPS_VCAM1: BioMAP Diversity Plus: LPS Assay for Vascular cell adhesion molecule 1 (VCAM1) Biomarker Activity (AID 2283086); conditions: primary human HUVEC with PBMC; actives raise or lower the signal
Outline: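 Measured by ELISA: VCAM-1 in LPS-activated HUVEC/PBMC co-cultures 24 h after treatment. Values reflect bidirectional fitting with DMSO as baseline.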

CD38, CD38 (gene 952) = experiment: BSK_SAg_CD38: BioMAP Diversity Plus: SAg Assay for CD38 Biomarker Activity (AID 2283087); conditions: primary human HUVEC with PBMC; actives raise or lower the signal
Outline: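 Measures CD38 on a human endothelial/PBMC co-culture driven by SEB and TSST-1, 24 h after compound exposure, using ELISA with fluorescence detection; DMSO defines baseline for bidirectional curve fitting.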

CD40, CD40 (gene 958) = experiment: BSK_SAg_CD40: BioMAP Diversity Plus: SAg Assay for CD40 Biomarker Activity (AID 2283088); conditions: primary human HUVEC with PBMC; actives raise or lower the signal
Outline: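 CD40 is measured by fluorescence ELISA in an endothelial/PBMC primary human co-culture at 24 h post-dose. Fitting is bidirectional, DMSO baseline. Parallel SRB staining (560 nm) flags cytotoxicity.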

CD69, CD69 (gene 969) = experiment: BSK_SAg_CD69: BioMAP Diversity Plus: SAg Assay for CD69 Biomarker Activity (AID 2283089); conditions: primary human HUVEC with PBMC; actives raise or lower the signal;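 as to AC50: cell surface CD69 protein quantified by ELISA with fluorescence detection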
Outline: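 HUVEC co-cultured with PBMC were dosed with chemical, and CD69 was measured by ELISA with fluorescence read-out 24 h later. Bidirectional curve fitting used DMSO as negative control and activity baseline.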

[5] = read-out: Monocyte Chemoattractant Protein-1 (MCP1), CCL2 (gene 6347); experiment: BSK_SAg_MCP1: BioMAP Diversity Plus: SAg Assay for Monocyte Chemoattractant Protein-1 (MCP1) Biomarker Activity (AID 2283090); conditions: primary human HUVEC with PBMC; actives raise or lower the signal
Outline: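 Values derive from bidirectional fitting of ELISA-measured MCP1 against DMSO controls. Readings were taken 24 h after dosing human vascular endothelial cells co-cultured with peripheral blood mononuclear cells under superantigen stimulation.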

[6] = read-out: E-selectin (Homo sapiens) (UniProt P16581); experiment: BSK_SAg_Eselectin: BioMAP Diversity Plus: SAg Assay for Eselectin Biomarker Activity (AID 2283091); conditions: primary human HUVEC with PBMC; actives raise or lower the signal
Outline: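 Cell-surface E-selectin is read by ELISA at 24 h in the SAg co-culture of HUVEC and PBMC. Curves are fitted in both directions relative to DMSO. Parallel SRB total-protein staining tracks overt toxicity.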

[7] = read-out: Monokine induced gamma interferon (MIG), CXCL9 (gene 4283); experiment: BSK_SAg_MIG: BioMAP Diversity Plus: SAg Assay for Monokine induced gamma interferon (MIG) Biomarker Activity (AID 2283092); conditions: primary human HUVEC with PBMC; actives raise or lower the signal
Outline: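 HUVEC plus human PBMC co-culture, chemicals dosed and MIG (CXCL9) quantified by ELISA at 24 h. Bidirectional curve fitting against DMSO as negative control and baseline, so both gain and loss of signal count as activity.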

[8] = BSK_SAg_PBMCCytotoxicity: PBMC Cytotoxicity Assessment in the BioMAP Diversity Plus: SAg Assay (AID 2283093); conditions: primary human HUVEC with PBMC;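 also: fitted both ways against DMSO so a hit may be loss or gain of signal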;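 as to AC50: PBMC superantigen activated with SEB plus TSST-1 one hour after compound addition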
Outline: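 PBMC viability by Alamar Blue reduction, fluorescence read at 546/580 nm after 6 h dye exposure. Cells were dosed 1 h before SEB plus TSST-1 activation (20 ng/mL final each), then held 90 h; endothelial/PBMC human co-culture.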

[9] = read-out: Interleukin-8 (IL8), CXCL8 (gene 3576); experiment: BSK_SAg_IL8: BioMAP Diversity Plus: SAg Assay for Interleukin-8 (IL8) Biomarker Activity (AID 2283094); conditions: primary human HUVEC with PBMC; actives raise or lower the signal
Outline: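 Primary human endothelial cells with PBMC, exposed 24 h; IL-8 determined by ELISA, analysed bidirectionally relative to DMSO.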

[10] = BSK_SAg_Proliferation: Cell Proliferation Assessment in the BioMAP Diversity Plus: SAg Assay (AID 2283095); conditions: primary human HUVEC with PBMC;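 also: relative cell number as total protein by SRB absorbance in sub-confluent culture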
Outline: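 A human primary co-culture of umbilical vein endothelium and blood mononuclear cells receives compound; relative cell number is quantified at 96 h by SRB staining and 560 nm absorbance, with DMSO-referenced bidirectional curve fitting.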

[11] = BSK_SAg_SRB: Viability Assessment in the BioMAP Diversity Plus: SAg Assay (AID 2283096); conditions: primary human HUVEC with PBMC;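 also: cells read one day after compound addition; hits may be either gain or loss of signal compared with DMSO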
Outline: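 Compounds were added to a human vascular co-culture of umbilical vein endothelium and PBMC. After 24 h, parallel cultures were fixed with 10% TCA, stained with 0.1% sulforhodamine B and read at 560 nm. Gain or loss of signal was fitted relative to DMSO.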

[12] = target: human CYP1A1, CYP1A1 (gene 1543) (UniProt P04798); experiment: NVS_ADME_hCYP1A1: NovaScreen (NVS) CYP450-related Enzyme Activity (ADME) Assay for human CYP1A1 (AID 2283100; active = hit-call score of the fitted dose curve at least 0.9, where 1 is the maximum)
Outline: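 Chemicals were first tested in duplicate at 10 uM, and those passing a 30% inhibition threshold were rerun as concentration series topping at 20 uM. Fluorescence read-out of recombinant enzyme turnover after 1 h, relative to acetonitrile.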

[13] = target: human CYP2B6, CYP2B6 (gene 1555) (UniProt P20813); experiment: NVS_ADME_hCYP2B6: NovaScreen (NVS) CYP450-related Enzyme Activity (ADME) Assay for human CYP2B6 (AID 2283101; active = hit-call score of the fitted dose curve at least 0.9, where 1 is the maximum)
Outline: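 Recombinant human CYP2B6 with fluorogenic substrate, read by fluorescence intensity 1 h after dosing. Primary screen in duplicate at 10 uM, actives followed in concentration series; signal loss relative to acetonitrile control.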

[14] = read-out: Macrophage colony-stimulating factor (MCSF), CSF1 (gene 1435); experiment: BSK_LPS_MCSF: BioMAP Diversity Plus: LPS Assay for Macrophage colony-stimulating factor (MCSF) Biomarker Activity (AID 2283083); conditions: primary human HUVEC with PBMC; actives raise or lower the signal
Outline: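 Bidirectional fitting against DMSO was applied to M-CSF levels read by ELISA at 24 h post-dose. The system pairs human umbilical vein endothelium with peripheral blood mononuclear cells; parallel SRB staining tracked cytotoxicity.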

Measured: AC50

Sequence of E-selectin (Homo sapiens) (P16581 whole entry, looked up): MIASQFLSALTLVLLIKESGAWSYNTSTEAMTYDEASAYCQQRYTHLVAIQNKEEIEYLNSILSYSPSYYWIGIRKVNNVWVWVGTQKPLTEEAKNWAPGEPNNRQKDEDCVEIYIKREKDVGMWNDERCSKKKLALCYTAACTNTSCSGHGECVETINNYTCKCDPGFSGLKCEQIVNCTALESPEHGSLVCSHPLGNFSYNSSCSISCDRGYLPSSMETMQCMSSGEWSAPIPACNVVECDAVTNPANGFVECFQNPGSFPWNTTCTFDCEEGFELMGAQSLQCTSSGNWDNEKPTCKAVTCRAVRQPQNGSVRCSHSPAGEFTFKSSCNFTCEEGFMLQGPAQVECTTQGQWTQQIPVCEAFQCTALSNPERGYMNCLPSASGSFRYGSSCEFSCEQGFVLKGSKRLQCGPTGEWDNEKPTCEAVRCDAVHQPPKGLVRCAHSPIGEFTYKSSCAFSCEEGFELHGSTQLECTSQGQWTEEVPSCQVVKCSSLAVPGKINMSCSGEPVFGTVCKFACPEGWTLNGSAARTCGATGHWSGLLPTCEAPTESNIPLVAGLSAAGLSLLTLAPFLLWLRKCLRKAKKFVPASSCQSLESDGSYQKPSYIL
Sequence of Tumor necrosis factor (Homo sapiens) (P01375 whole entry, looked up): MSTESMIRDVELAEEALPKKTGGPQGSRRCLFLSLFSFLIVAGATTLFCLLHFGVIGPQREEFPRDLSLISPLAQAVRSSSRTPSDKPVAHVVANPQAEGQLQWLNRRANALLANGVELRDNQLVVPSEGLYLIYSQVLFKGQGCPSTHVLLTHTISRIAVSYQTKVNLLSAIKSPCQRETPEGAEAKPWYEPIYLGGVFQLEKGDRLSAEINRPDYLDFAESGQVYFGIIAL
Sequence of human CYP2B6, CYP2B6 (gene 1555) (P20813 whole entry, looked up): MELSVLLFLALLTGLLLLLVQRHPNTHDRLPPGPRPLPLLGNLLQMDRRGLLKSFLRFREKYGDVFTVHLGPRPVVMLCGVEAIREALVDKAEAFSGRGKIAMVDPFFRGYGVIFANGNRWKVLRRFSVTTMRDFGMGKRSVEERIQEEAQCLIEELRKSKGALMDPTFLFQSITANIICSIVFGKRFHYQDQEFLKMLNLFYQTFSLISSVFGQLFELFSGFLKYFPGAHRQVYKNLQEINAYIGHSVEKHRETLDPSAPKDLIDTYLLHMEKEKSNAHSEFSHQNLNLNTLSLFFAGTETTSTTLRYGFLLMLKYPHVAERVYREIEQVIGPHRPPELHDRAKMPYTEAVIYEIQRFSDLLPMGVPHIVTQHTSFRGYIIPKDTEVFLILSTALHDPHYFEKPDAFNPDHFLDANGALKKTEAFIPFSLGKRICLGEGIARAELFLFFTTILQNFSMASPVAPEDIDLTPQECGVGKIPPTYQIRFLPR
Sequence of human CYP1A1, CYP1A1 (gene 1543) (P04798 whole entry, looked up): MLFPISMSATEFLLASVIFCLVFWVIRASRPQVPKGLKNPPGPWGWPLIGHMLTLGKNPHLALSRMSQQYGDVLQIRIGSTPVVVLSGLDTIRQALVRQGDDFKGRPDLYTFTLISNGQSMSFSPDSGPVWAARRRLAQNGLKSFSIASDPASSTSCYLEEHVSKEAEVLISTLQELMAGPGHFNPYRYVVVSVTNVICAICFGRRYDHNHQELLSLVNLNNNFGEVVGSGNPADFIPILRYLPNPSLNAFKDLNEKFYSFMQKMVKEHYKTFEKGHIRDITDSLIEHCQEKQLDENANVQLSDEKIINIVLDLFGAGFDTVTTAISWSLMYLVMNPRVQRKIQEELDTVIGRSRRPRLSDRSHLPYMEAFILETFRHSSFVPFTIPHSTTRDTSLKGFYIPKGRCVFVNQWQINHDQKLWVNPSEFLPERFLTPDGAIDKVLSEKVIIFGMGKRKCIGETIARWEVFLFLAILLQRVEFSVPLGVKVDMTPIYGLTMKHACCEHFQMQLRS

OCCNCCO
not listed: [12] | [13] | [14]
inactive: all other assays above

C=CCc1cc(S(=O)(=O)c2ccc(O)c(CC=C)c2)ccc1O
active: [1] 32.3 µM | [2] 32.7 µM | [3] 29.8 µM | [4] 30 µM | CD38, CD38 (gene 952) 14.5 µM | CD40, CD40 (gene 958) 11.6 µM | CD69, CD69 (gene 969) 24.3 µM | [5] 15.1 µM | [6] 13.8 µM | [7] 34.8 µM | [8] 36.8 µM | [11] 19.2 µM | [12] 2.32 µM | [13] 2.77 µM

CCCCCCCCCCCCCCCCOS(=O)(=O)O
not listed: CD38, CD38 (gene 952) | [12] | [13] | [14]
inactive: all other assays above

CCCCOC(=O)c1ccccc1
not listed: [9] | [12] | [13] | [14]
inactive: all other assays above

C[C@@H](Oc1ccc(CNC(=O)c2cccnc2Oc2ccc3c(c2)OCO3)c(F)c1)C(=O)O
active: [3] 2.29 µM
not listed: CD38, CD38 (gene 952) | [9] | [10] | [12] | [13] | [14]
inactive: all other assays above

OC[C@H]1O[C@@H]2O[C@H]3[C@H](O)[C@@H](O)[C@@H](O[C@H]4[C@H](O)[C@@H](O)[C@@H](O[C@H]5[C@H](O)[C@@H](O)[C@@H](O[C@H]6[C@H](O)[C@@H](O)[C@@H](O[C@H]7[C@H](O)[C@@H](O)[C@@H](O[C@H]1[C@H](O)[C@H]2O)O[C@@H]7CO)O[C@@H]6CO)O[C@@H]5CO)O[C@@H]4CO)O[C@@H]3CO
not listed: CD38, CD38 (gene 952) | [9] | [12] | [13]
inactive: all other assays above

NC(=O)N(O)[C@@H]1COc2cc(OCc3ccccc3)ccc21
active: [1] 3.45 µM
not listed: CD38, CD38 (gene 952) | [9] | [12] | [14]
inactive: all other assays above

CC(=O)c1ccccc1
not listed: [10] | [12] | [13] | [14]
inactive: all other assays above

OCc1c[nH]c2ccccc12
active: CD40, CD40 (gene 958) 20 µM | [9] 48.1 nM | [10] 31.1 µM
not listed: [12] | [13] | [14]
inactive: all other assays above

O=C(O)c1cccc(C[C@@H]2COc3ccc(OCc4nc5cc(F)ccc5s4)cc3[C@@H]2O)c1
not listed: CD38, CD38 (gene 952) | [9] | [10] | [12] | [13] | [14]
inactive: all other assays above
